# Reference: PMC8384837, “Expanding the binding specificity for RNA recognition by a PUF domain”
# What was measured:
# Test in all cases: yeast three-hybrid, YBZ-1, SC-Leu-His + 0.5 mM 3-AT, 4 days
# Settings in all cases: tags: N-Gal4 AD-HA kept; label: inside an RPR1-promoter hybrid RNA with tandem MS2 sites; ssRNA
# PUM1 PUF domain R1-SFK = PUM1 PUF domain R1-SFK (Homo sapiens, UniProt Q14671 828-1176, R864F;Q867K)
# How it was run: (§1)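 Repeat regions from input (SC-Leu) and selection (SC-Leu-His + 0.5 mM 3-AT) plates were PCR-amplified and Illumina-sequenced after four days of growth. The cells were strain YBZ-1 with a LexA–MS2 coat fusion and a HIS3 reporter, co-expressing Pumilio-1 PUF domain libraries and matching RNA elements from a centromeric plasmid. The interaction score is the log change in variant frequency from input to selection, taken in log2 with a pseudocount of 1 for absent variants.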
# PUM1 PUF domain R5-NSI = PUM1 PUF domain R5-NSI (Homo sapiens, UniProt Q14671 828-1176, C1007N;R1008S;Q1011I)
# Sequence of PUM1 PUF domain R5-NSI (Q14671 828-1176 C1007N/R1008S/Q1011I): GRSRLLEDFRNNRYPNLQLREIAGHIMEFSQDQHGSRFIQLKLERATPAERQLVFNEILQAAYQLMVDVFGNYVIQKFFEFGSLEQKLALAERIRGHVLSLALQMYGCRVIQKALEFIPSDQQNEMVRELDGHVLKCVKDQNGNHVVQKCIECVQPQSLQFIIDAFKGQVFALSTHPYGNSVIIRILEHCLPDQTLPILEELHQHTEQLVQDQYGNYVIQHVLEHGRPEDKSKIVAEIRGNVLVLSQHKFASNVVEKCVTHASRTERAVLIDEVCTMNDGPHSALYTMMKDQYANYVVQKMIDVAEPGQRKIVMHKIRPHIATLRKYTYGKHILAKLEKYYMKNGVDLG
# How it was run: as §1
# PUM1 PUF domain R7-RQR = PUM1 PUF domain R7-RQR (Homo sapiens, UniProt Q14671 828-1176, S1079R;N1080Q;E1083R)
# Sequence of PUM1 PUF domain R7-RQR (Q14671 828-1176 S1079R/N1080Q/E1083R): as the sequence (Q14671 828-1176 C1007N/R1008S/Q1011I) above, with N180C, S181R, I184Q, S252R, N253Q, E256R counted along it
# How it was run: as §1
# PUM1 PUF domain R7-TMG = PUM1 PUF domain R7-TMG (Homo sapiens, UniProt Q14671 828-1176, S1079T;N1080M;E1083G)
# Sequence of PUM1 PUF domain R7-TMG (Q14671 828-1176 S1079T/N1080M/E1083G): as the sequence (Q14671 828-1176 C1007N/R1008S/Q1011I) above, with N180C, S181R, I184Q, S252T, N253M, E256G counted along it
# How it was run: as §1
# PUM1 PUF domain R1-QLT = PUM1 PUF domain R1-QLT (Homo sapiens, UniProt Q14671 828-1176, S863Q;R864L;Q867T)
# How it was run: as §1
sequence,measurement,setting,value
GGCUAGAACUAGUGGAUCCCCCGGCGCCCGGCGGCUCGAGCCCGGGUAAGUGUAAAUCGUCUGCAUGCCGCCGGGCGCCAUGCCUGCAGGUCGACUCUAGAAAACAUG,binding signal,PUM1 PUF domain R1-SFK,6.11 log2 enrichment (interaction score)
GGCUAGAACUAGUGGAUCCCCCGGCGCCCGGCGGCUCGAGCCCGGGUAAGUGUUAAUAGUCUGCAUGCCGCCGGGCGCCAUGCCUGCAGGUCGACUCUAGAAAACAUG,binding signal,PUM1 PUF domain R5-NSI,3.96 log2 enrichment (interaction score)
GGCUAGAACUAGUGGAUCCCCCGGCGCCCGGCGGCUCGAGCCCGGGUAAGUUUAAAUAGUCUGCAUGCCGCCGGGCGCCAUGCCUGCAGGUCGACUCUAGAAAACAUG,binding signal,PUM1 PUF domain R7-RQR,4.97 log2 enrichment (interaction score)
same,binding signal,PUM1 PUF domain R7-TMG,2.65 log2 enrichment (interaction score)
GGCUAGAACUAGUGGAUCCCCCGGCGCCCGGCGGCUCGAGCCCGGGUAAGUGUAAAUUGUCUGCAUGCCGCCGGGCGCCAUGCCUGCAGGUCGACUCUAGAAAACAUG,binding signal,PUM1 PUF domain R1-QLT,2.41 log2 enrichment (interaction score)
